The list is not random: actives were taken first. Their share in the collection is about 11%.
HP1b binding inh: blocks HP1-beta chromodomain binding to methylated histone tails | 390,000 compounds, 0.56% hits | Potency, µM (top dose mostly 114 µM), for inactives: at the highest dose activity change, negative = inhibition, usual class: inhibitors | P83916 | AID 540317 | AlphaScreen HP1-beta / biotin-H3K9me3 peptide binding; further: potency means the concentration at half of the fitted maximal effect; nearly all actives have a fitted effect of over 70% in size
Target sequence (P83916 whole entry, looked up): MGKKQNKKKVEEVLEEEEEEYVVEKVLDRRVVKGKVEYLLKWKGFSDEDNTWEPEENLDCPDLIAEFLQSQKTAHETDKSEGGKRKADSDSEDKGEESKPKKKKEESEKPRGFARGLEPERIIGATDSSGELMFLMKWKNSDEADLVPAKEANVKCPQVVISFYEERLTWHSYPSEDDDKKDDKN
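AlphaScreen: HP1-beta (50 nM) preformed 30 min with biotin-H3(1-18)K9me3 peptide (50 nM) in PBS pH 7.4, 0.01% Tween-20. Compound added for 30 min at RT, then streptavidin donor/nickel chelate acceptor beads (10 ug/mL) for 30 min.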
PI5P4Ka inh: blocks human PI5P4K alpha kinase activity; P48426; PI5P4Kalpha enzyme, ADP-Glo luminescence, 60 min; stronger effect = lower value; max response, %; 330,000 compounds, 1.2% hits; AID 652105; active means max response of -50% or lower; inconclusive means between -30% and -50%; inactive means -30% or higher; further: value at the top dose of about 77 µM; on the % scale 0 is the no-effect control and ±100 the full control effect
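Compounds were pin-transferred onto PI5P4Kalpha and substrate in HEPES pH 7.4 buffer with EGTA, CHAPS and 5% DMSO. ATP (5 microM final) started the reaction, which ran 60 minutes at room temperature before ADP-Glo detection.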
L3MBTL1 block: blocks human L3MBTL1 | Q9Y468 | AlphaScreen L3MBTL1–H3K9me1 peptide binding | Potency, µM (doses to about 57.1 µM), without a hit: at the highest dose activity, negative = inhibition, most hits filed as inhibitors | 230,000 compounds, 0.66% hits; further: potency means the concentration at half of the fitted maximal effect; on the % scale 0 is the no-effect control and ±100 the full control effect; nearly all actives have a fitted effect of over 60% in size
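First, the protein-peptide complex forms for 30 min at room temperature (L3MBTL1 50 nM, biotinylated H3K9me1 peptide 75 nM). Next, compounds are pin-transferred and incubated 30 min. Finally, AlphaScreen beads are added and read after 30 min.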
BAZ2B block: inhibitors of human BAZ2B bromodomain | Q9UIF8 | AlphaScreen BAZ2B-H3K14Ac peptide displacement | Potency, µM (series often up to 114 µM), inactives show at the top dose activity change, negative = inhibition, actives largely listed as inhibitors | 360,000 compounds, 4.4% hits | AID 504333; further: potency means the concentration at half of the fitted maximal effect; on the % scale 0 is the no-effect control and ±100 the full control effect; nearly all actives have a fitted effect of over 60% in size
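Complex of BAZ2B and biotin-H3K14Ac (50 nM apiece) forms over 30 min at RT, then faces library compounds up to 110 uM for another 30 min; AlphaScreen beads added, 20 min dark incubation, luminescence read.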
JMJD2A Tudor: blocks the human JMJD2A Tudor domain; AlphaScreen JMJD2A-Tudor / H3K4me3 peptide binding; Potency, µM (top dose mostly 114 µM), without a hit: at the top dose activity change, negative = inhibition, actives largely listed as inhibitors; 390,000 compounds, 4.4% hits; AID 504339; further: potency means the concentration at half of the fitted maximal effect; on the % scale 0 is the no-effect control and ±100 the full control effect; nearly all actives have a fitted effect of over 50% in size
G9a block: blocks human histone lysine methyltransferase G9a; Q96KQ7; G9a H3K9 monomethylation, AlphaScreen, 2 h; Potency, µM (series often up to 102 µM), without a hit: top-dose activity, negative = inhibition, most hits filed as inhibitors; 350,000 compounds, 8.8% hits; AID 504332; further: potency means the concentration at half of the fitted maximal effect; on the % scale 0 is the no-effect control and ±100 the full control effect; nearly all actives have a fitted effect of over 75% in size
Target sequence (Q96KQ7 913-1193 limits assumed): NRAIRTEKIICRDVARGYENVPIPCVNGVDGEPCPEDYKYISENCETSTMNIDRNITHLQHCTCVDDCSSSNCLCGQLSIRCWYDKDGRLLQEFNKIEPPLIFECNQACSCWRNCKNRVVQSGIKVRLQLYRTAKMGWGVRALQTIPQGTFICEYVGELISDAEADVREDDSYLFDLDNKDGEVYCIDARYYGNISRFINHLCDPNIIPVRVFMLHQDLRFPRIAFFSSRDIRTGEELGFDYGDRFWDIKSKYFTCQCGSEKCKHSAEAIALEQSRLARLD
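AlphaScreen read-out: biotin-H3K9 peptide (500 nM) methylation by 20 nM enzyme with 20 uM SAM, 2 h at room temperature after 15 min compound preincubation; anti-monomethyl H3K9 antibody plus donor/acceptor beads, 10 min dark.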
An asterisk follows results filed as active; ? = inconclusive; nt = not tested or not shown; ! = not active in a repeat; [ ] = another dose, or the depositor's remark. Unless noted, the call rests on the fitted dose curve; in most records, active means well fitted inhibition curve with a large enough effect; inconclusive means small, poorly fitted or top-dose-only effect; inactive means no such curve, though single readings can be large or run the other way.

SMILES	HP1b binding inh	PI5P4Ka inh	L3MBTL1 block	BAZ2B block	JMJD2A Tudor	G9a block
COc1ccc(F)cc1CN1CCN(C(=O)CCC(=O)Nc2nnc(CC(C)C)s2)CC1	40%	10	nt	4%	-2%	-4%
CCOc1cccc(=NC2CCCCC2)c2c(C)n(C)c(C)c12	?	-2	-4%	?	?	50µM*
Cc1ccccc1-n1c(O)c(/C=N/N2CCOCC2)c(=O)[nH]c1=S	18%	6	-16%	?	-29%	?
CCOP(=O)(OCC)/C(C#N)=C/c1ccc(Br)cc1	-3%	-3	6%	-3%	-17%	-11%[2.33 µM]
Cc1ccc2[nH]c(C)c(CCNCc3cccnc3)c2c1	23%	1	nt	?	7%	50µM*
Cc1ccc2c(c1)CC1(CN2C)C(=O)NC(=O)N(c2ccccc2C)C1=O (stereo unspecified)	34%	-3	0%	-5%	-5%[57.1 µM]	10µM*
COC1CC(C)C(OC)c2cc(O)cc(c2O)NC(=O)C(C)=CC=CC(C)C(OC(N)=O)C(C)=CC(C)C1OC (stereo unspecified)	71µM*	13	nt	nt	89µM*	nt
Cc1cc(C)cc(Oc2nc3ccccn3c(=O)c2/C=C(\C#N)c2nc3ccccc3s2)c1	50%	nt	nt	-18%	-12%	3.5µM*
CCN1CCN(Cc2ccccc2C)CC1	20%	16	nt	6%	-19%	3%[12.7 µM]
COc1cc(CN2CC3CC(C2)c2cccc(=O)n2C3)cc(OC)c1OC (stereo unspecified)	2%	nt	nt	79µM*	-28%	-11%[12.7 µM]
COC(=O)c1ccc(COC(=O)c2nn(C)c(=O)c3ccccc23)cc1	56%	1	6%[11.4 µM]	-29%	3%	-8%
CC(C)CC(CN)CC(=O)O (stereo unspecified)	nt	nt	nt	nt	nt	-2%[2.33 µM]
Cc1ccc2c(c1)C1CN(C)CCC1N2C(=O)Nc1ccc(Cl)cc1 (stereo unspecified)	45%	nt	2%	6%	-13%	-3%
CC[C@]1(c2cccc(O)c2)CCCCN(C)C1	nt	nt	nt	nt	nt	20%[21.5 µM]
COCC(C)N(C(=O)CCl)c1c(C)csc1C (stereo unspecified)	nt	nt	nt	nt	nt	10%[12.7 µM]
CN1CCN(c2ncc3ncc(=O)n(C)c3n2)CC1	nt	nt	nt	nt	nt	-3%[0.501 µM]
Cc1ccc2c(c1)CC1(CN2C)C(=O)NC(=O)N(CCc2ccccc2)C1=O (stereo unspecified)	47%	-1	nt	-4%	2%	7.9µM*
COc1ccccc1N1CCN(CCc2c[nH]c3cc4c(cc23)OCO4)CC1	?	-14	nt	nt	25µM*	nt
O=C1NC(=O)N(c2ccccc2)C(=O)/C1=C\C=C\c1ccccc1	?	?	?	-5%	-8%	nt
Cc1cc(/C=C2/C(=O)NC(=O)N(C)C2=O)c(C)n1-c1ccccc1	49%	7	-1%	-13%	-27%	?
COc1ccccc1OCC#CCN1CCCC(C)C1 (stereo unspecified)	?	1	37%	25µM*	11µM*	nt
C=CC[n+]1c(-c2ccc(C)cc2)csc1Nc1c(C)n(C)n(-c2ccccc2)c1=O	4%	-8	?	?	-27%	18µM*
O=[N+]([O-])c1ccc(CN2CCN(c3ccc(Cl)cc3)CC2)o1	?	0	-13%	45µM*	18µM*	nt
CCN1C(=O)C(=Cc2ccc(C)s2)C(=O)N(CC)C1=S	40µM*	-69*	-11%	45µM*	25µM*	35µM*
ClC1=C(Cl)C(Cl)=C(Cl)C1=C/C=C/c1ccccc1	6.3µM*	-18	-23%	3.5µM*	5.6µM*	3.2µM*
SMILES	HP1b binding inh	PI5P4Ka inh	L3MBTL1 block	BAZ2B block	JMJD2A Tudor	G9a block
Nc1nc2[nH]c(=O)cnc2c(=O)[nH]1	nt	nt	nt	nt	nt	36%[12.7 µM]
O=c1[nH]c(=S)n(-c2ccc(F)cc2)c(O)c1/C=N/N1CCOCC1	39%	-6	5%	?	8%	45µM*
O=c1[nH]sc2cc(F)ccc12	?	-82*	nt	45µM*	22µM*	1.6µM*
CN(C)C(=O)Oc1cccc2c(OC(=O)N(C)C)cccc12	32%	-7	nt	7%	-2%	?
CC(C)C[C@H](NC(=O)[C@H](Cc1ccccc1)NC(=O)CNC(=O)[C@@H](NC(=O)[C@@H](N)Cc1ccc(O)cc1)[C@H](C)O)C(=O)N[C@H](C(=O)O)[C@H](C)O	nt	nt	nt	nt	nt	33%[59 µM]
COc1ccc(CN2CCN(C(=O)Cc3ccccc3)CC2)cc1Br	?	-6	-2%	?	25µM*	nt
CCOC(=O)C1CCN(/C=C2/C(=O)NC(=O)N(c3cccc(C)c3C)C2=O)CC1	28%	0	27%	?	-12%	nt
COCc1cc(C)c(C#N)c(=S)[nH]1	?	-24	0%	?	7.9µM*	nt
CCCCn1c(NC(=O)c2ccc(Br)o2)c(C(=O)OCC)c2nc3ccccc3nc21	24%[57 µM]	1	-24%	-4%	0%	?
Cc1ccc2c(c1)C1CN(C)CCC1N2C(=O)Cc1cccs1 (stereo unspecified)	10%	nt	5%	-4%	-20%	79µM*
CC1=NN(c2ccccc2)C(=O)/C1=C/c1c(O)[nH]c(=O)[nH]c1=O	25%	-30	-14%	?	-21%	40µM*
O=c1[nH]c(=S)[nH]c(O)c1N=Nc1ccc(S(=O)(=O)N2CCOCC2)cc1	18%	-55*	-10%	?	-29%	nt
C[C@@H]1O[C@H](O[C@H]2C[C@@H](O)[C@@]3(CO)[C@H]4[C@@H](O)C[C@]5(C)[C@@H](C6=CC(=O)OC6)CC[C@]5(O)[C@H]4CC[C@]3(O)C2)[C@@H](O)[C@H](O)[C@@H]1O	nt	nt	nt	nt	nt	24%[21.5 µM]
Cc1ccc(NC(=O)Cn2cc(C(=O)c3ccccc3)c3ccccc32)cc1	38%	nt	nt	-20%	40µM*	-8%[59 µM]
NCC1OC(O[C@H]2[C@H](O)[C@@H](OC3C(O)C(N)CC(N)C3OC3OC(CO)C(O)C(O)C3N)O[C@@H]2CO)C(N)C(O)C1O (stereo partly specified)	nt	nt	nt	nt	nt	6µM*
Ic1ccccc1CN[C@@H]1C2CCN(CC2)[C@@H]1C(c1ccccc1)c1ccccc1	?	-14	-4%	40µM*	18µM*	1.6µM*
Oc1ccc2c3c1OC1C(O)CC[C@]4(O)C(C2)N(CC2CCC2)CC[C@]314 (stereo partly specified)	nt	nt	nt	nt	nt	-49%[2.33 µM]

High-throughput results as filed in PubChem.
